Screening results (PubChem)
NR5A2 inv ag: LRH-1 (NR5A2) inverse agonists, primary screen, cell-based, luminescence, HEK293T, StAR-luciferase reporter | inhibition, % at 3.6 µM | 0.13% of 360,000 active | Nuclear receptor subfamily 5 group A member 2 (Homo sapiens), O00482 | LRH-1 transfected, 24 h;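 active = inhibition above the mean inhibition of all tested compounds plus 3 SD, cut at about 73% in these data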;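 also: 0% = DMSO wells and 100% = reporter-only cells lacking LRH-1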
SRC3 inh: SRC3 coactivator transcriptional activity inhibitors, primary screen, cell-based, luminescence | Nuclear receptor coactivator 3 (Homo sapiens), Q9Y6Q9 | HEK293 GAL4-SRC3 luciferase reporter | inhibition, % at 3.6 µM | 0.17% of 360,000 active | AID 588352, 2011;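 active = inhibition above a per-campaign cutoff, the mean of all compounds plus 3 SD, cut at about 60% in these data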;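 also: 0% = DMSO-treated cells and 100% = gossypol-treated cells at 36 µM; higher means less SRC3-driven luciferase light from the GAL4 reporter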
NCOA2 inhibitor: inhibition of GAL4-SRC2 driven luciferase reporter, primary screen, SRC2 inhibitor project, cell-based, luminescence | Nuclear receptor coactivator 2 (Homo sapiens), Q15596 | 0.17% of 370,000 active | HEK293 GAL4-SRC2 luciferase reporter | inhibition, % at 9 µM;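 active = inhibition above the mean inhibition of all tested compounds plus 3 SD, set per campaign, cut at about 52% in these data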;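 also: 0% = DMSO treated cells and 100% = cells given Gossypol at 36 µM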
Target sequence (Q15596 whole entry, looked up, the tested form may be a part): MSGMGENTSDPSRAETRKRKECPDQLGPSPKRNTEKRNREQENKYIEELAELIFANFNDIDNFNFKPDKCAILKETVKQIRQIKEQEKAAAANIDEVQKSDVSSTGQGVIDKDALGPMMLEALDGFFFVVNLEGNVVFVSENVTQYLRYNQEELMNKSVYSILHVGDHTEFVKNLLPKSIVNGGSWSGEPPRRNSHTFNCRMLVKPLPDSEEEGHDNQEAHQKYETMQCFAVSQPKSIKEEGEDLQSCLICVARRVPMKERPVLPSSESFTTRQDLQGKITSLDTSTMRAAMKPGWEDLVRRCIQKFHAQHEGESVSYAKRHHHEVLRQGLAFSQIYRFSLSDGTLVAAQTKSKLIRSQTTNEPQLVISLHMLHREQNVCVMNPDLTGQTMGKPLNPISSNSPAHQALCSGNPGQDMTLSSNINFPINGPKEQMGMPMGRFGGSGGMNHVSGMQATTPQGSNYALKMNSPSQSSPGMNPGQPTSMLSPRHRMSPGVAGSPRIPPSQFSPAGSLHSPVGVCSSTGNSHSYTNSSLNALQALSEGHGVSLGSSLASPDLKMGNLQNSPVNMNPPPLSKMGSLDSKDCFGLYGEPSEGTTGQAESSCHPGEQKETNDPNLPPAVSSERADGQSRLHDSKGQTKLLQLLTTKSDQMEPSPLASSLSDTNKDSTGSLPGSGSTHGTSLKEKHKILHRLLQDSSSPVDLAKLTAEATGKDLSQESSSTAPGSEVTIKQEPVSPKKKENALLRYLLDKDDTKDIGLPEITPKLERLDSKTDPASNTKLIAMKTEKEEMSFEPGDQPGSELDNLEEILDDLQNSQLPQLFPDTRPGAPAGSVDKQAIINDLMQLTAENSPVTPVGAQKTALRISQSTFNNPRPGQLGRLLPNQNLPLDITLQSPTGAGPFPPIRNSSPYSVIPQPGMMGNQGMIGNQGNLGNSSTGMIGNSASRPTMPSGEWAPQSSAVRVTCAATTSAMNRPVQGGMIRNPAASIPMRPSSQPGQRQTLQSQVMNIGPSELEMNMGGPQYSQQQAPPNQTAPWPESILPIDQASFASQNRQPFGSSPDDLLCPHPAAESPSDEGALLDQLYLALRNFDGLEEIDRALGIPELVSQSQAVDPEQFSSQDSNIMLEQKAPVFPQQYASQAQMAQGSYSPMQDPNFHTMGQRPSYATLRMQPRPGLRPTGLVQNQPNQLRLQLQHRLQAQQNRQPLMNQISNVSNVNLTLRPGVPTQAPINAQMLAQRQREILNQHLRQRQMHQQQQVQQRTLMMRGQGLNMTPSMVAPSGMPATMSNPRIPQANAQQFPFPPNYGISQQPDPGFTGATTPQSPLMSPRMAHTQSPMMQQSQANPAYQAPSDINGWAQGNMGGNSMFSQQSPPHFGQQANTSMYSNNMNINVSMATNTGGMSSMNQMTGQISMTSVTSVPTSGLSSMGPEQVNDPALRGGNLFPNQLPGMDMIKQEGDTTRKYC
Gli-Sufu block: Gli-Sufu pathway antagonists, primary screen, luciferase luminescence, Sufu-KO-LIGHT cells, uHTS | Sufu-KO-LIGHT fibroblasts, Gli luciferase reporter luminescence | inhibition, % at 5 µM | 0.74% of 340,000 active;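 active = inhibition above about 55%, limit read from the data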;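 also: 0% = DMSO-treated cells and 100% = wells with medium but no cells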
NCOA1 inh: SRC1 coactivator transcriptional activity inhibitors, primary screen, cell-based, luminescence; Nuclear receptor coactivator 1 (Homo sapiens), Q15788; HEK293 GAL4-SRC1 luciferase reporter; inhibition, % at 3.6 µM; 0.12% of 360,000 active; AID 588354, 2011;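 active = inhibition above the campaign mean plus 3 SD, with each screening campaign given its own cutoff, cut at about 60% in these data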;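 also: 0% = DMSO treated cells and 100% = gossypol at 36 µM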
NR2F2 inh: NR2F2 transcriptional activity inhibitors, primary screen, cell-based, luciferase reporter, HEK293T, luminescence | COUP transcription factor 2 (Homo sapiens), P24468 | HEK293T NGFI-A luciferase reporter | inhibition, % at 8.6 µM | 0.7% of 370,000 active | AID 686940, 2013;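 active = inhibition above a per-plate cutoff, mean inhibition of test wells between control levels plus 3 SD, cut at about 38% in these data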;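 also: cells cotransfected with COUP-TFII expression vector driving the NGFI-A reporter; 0% = median of COUP-TF2 test wells and 100% = reporter-only cells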
Gli antag conf: Gli-SUFU pathway antagonists, confirmation, single concentration, luciferase luminescence, Sufu-KO-LIGHT cells. 40% of 2,500 active. shares compounds with Gli-Sufu block. inhibition, % at 5 µM. Gli luciferase reporter;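 active = mean inhibition at 5 µM reaching about 45%, limit read from the data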;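 also: plate controls were DMSO-treated cells for no effect and wells lacking cells for full effect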
SufuKO cytotox: cytotoxicity in Sufu-KO-LIGHT cells, confirmation, cytotoxicity control for Gli-SUFU antagonist project, cell-based, ATP luminescence, single concentration. shares compounds with Gli-Sufu block. cytotoxicity, % at 5 µM. 32% of 2,500 active. AID 651994, 2013;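 active = mean cytotoxicity at 5 µM above about 25%, limit read from the data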;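 also: cells exposed to compound overnight for roughly 16 to 18 hours; plate controls were DMSO wells with cells for no effect and medium without cells for full effect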
Wnt3a cs: Wnt3a reporter signal inhibition, confirmation, counter-screen for Gli-SUFU antagonist project, Wnt-LIGHT cells, luminescence, single concentration; 20% of 2,500 active; Wnt3a-driven luciferase reporter; inhibition, % at 6.25 µM; AID 651995, 2013; shares compounds with Gli-Sufu block;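 active = mean inhibition above about 25%, limit read from the data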
The depositor's hits bear a star; x = no result shown. A selection: hits, their analogues and other compounds. The true share with any hit is near 1.3%.

SMILES	NR5A2 inv ag	SRC3 inh	NCOA2 inhibitor	Gli-Sufu block	NCOA1 inh	NR2F2 inh	Gli antag conf	SufuKO cytotox	Wnt3a cs
O=C(CCl)Nc1cc(S(=O)(=O)N2CCCCCC2)ccc1Cl	4.2	-35.5	7.4	9.6	-51.0	-12.4	x	x	x
CCOCCCNC(=O)c1ccc2c(c1)ncn2-c1ccccc1OC	8.3	1.9	-19.6	60.9*	4.0	6.4	10.7	11.5	-35.2
CCCCCCCCCCCC1N=C(N)NC(CCCO)=C1C(=O)OC (stereo not drawn)	11.4	19.8	11.1	77.8*	-8.2	10.9	23.4	9.6	27.0*
CCOC(=O)c1csc(-n2nc(C)cc2C(F)(F)F)n1	4.5	20.7	4.2	24.4	-9.7	0.1	x	x	x
CC(=O)C1=NN(c2ccccc2)C(c2cccs2)N1c1ccc(N(C)C)cc1 (stereo not drawn)	31.4	13.7	16.0	78.8*	-7.0	35.6	79.0*	32.8*	-62.9
Cc1cccc(N2CN(Cc3cccnc3)CNC2=S)c1C	6.2	1.9	0.4	55.3*	-4.2	-2.9	28.6	-4.2	-5.5
O=C(COc1ccccc1[N+](=O)[O-])N1CCC(Cc2ccccc2)CC1	7.8	5.6	-19.1	1.2	-2.4	14.1	x	x	x
Cc1ccc(NC2CCCN(C(=O)c3cc(C(C)C)nn3C)C2)cc1C (stereo not drawn)	-7.5	-1.9	-13.2	x	-11.6	-24.1	x	x	x
CCCCNC(=O)[C@]1(C)CCC[C@@]2(C)C3CC[C@@]4(C)C[C@]3(CCC21)CC4=O (stereo partly drawn)	-8.3	-19.4	2.5	5.4	4.0	5.7	x	x	x
Cc1ccccc1CNC(=O)CN1CCCc2ccccc21	x	x	-18.6	x	x	7.5	x	x	x
CC(NC(=O)c1cc2c(=O)n3ccccc3nc2n(CC2CCCO2)c1=N)c1ccccc1 (stereo not drawn)	11.1	11.0	-21.2	59.1*	1.3	1.8	29.9	10.8	-53.0
N#C[C@H](N)[C@H]1O[C@@H](n2ccc(=O)[nH]c2=O)[C@H](O)[C@@H]1O	x	x	-2.8	x	x	-17.1	x	x	x
Oc1ccc(/C=N/Nc2nc(N3CCCC3)nc(N3CCCC3)n2)cc1O	-9.7	-23.2	-0.6	63.9*	-12.1	-11.6	51.3*	23.1	83.1*
Cc1ccc(CNC(=O)C(=O)NCC2OCCN2S(=O)(=O)c2ccc(C)cc2)cc1 (stereo not drawn)	3.8	13.8	-2.6	-4.2	-50.1	19.5	x	x	x
COCCOC(=O)c1[nH]c2c(c1C)C(=O)CC(c1cc(OC)c(OC)c(OC)c1)C2 (stereo not drawn)	19.3	15.6	11.0	34.5	-26.3	35.8	x	x	x
NC(=O)CC(NC(=O)c1ccc(Br)cc1)c1ccc(N2CCCCCCC2)c([N+](=O)[O-])c1 (stereo not drawn)	36.9	28.4	32.7	59.6*	-6.2	8.3	35.6	17.4	-108.3
CC(C)[C@@H](C)/C=C/[C@@H](C)[C@H]1CC[C@@H]2[C@]1(C)CCC1[C@]23C=C[C@]2(C[C@@H](O)CC[C@]12C)N(C(=O)Cc1ccccc1)O3 (stereo partly drawn)	x	x	8.5	x	x	9.9	x	x	x
Cc1ccccc1Cn1c(C)c(C(=O)NCC(C)C)sc1=O	-3.6	-13.1	8.1	x	2.6	6.0	x	x	x
CCOC(=O)CN1C(=O)C(C)(C)Oc2ccc(C(=O)Nc3ccccc3OC)cc21	-3.9	6.7	2.2	7.2	-7.6	-1.0	x	x	x
NC(=O)CC(NC(=O)c1ccccc1)c1ccc(N2CCC(Cc3ccccc3)CC2)c([N+](=O)[O-])c1 (stereo not drawn)	11.2	13.8	11.8	63.0*	7.3	9.1	54.4*	27.1*	10.9
CN1/C(=C\C(=O)COC(=O)c2ccc(O)c(O)c2)C(C)(C)c2ccccc21	x	x	28.5	64.9*	x	16.0	64.3*	25.6*	75.4*
Brc1ccc(-c2c[n+]3c(n2-c2ccccc2)SCC3)cc1	2.5	11.5	8.5	63.2*	8.9	17.9	60.0*	25.2*	-4.0
CCc1c(C)nc2cc(-c3ccc(OC)c(OC)c3)nn2c1N1CCC(C)CC1	-4.7	-10.1	-32.1	1.9	5.0	-7.7	x	x	x
Cc1ccc(-n2nnnc2SCC(=O)Nc2cccnc2Cl)cc1	-1.8	0.6	27.5	54.0	-2.8	21.6	29.3	8.1	-7.9
CC(C)(C)OC(=O)N1CCC2CCN(S(=O)(=O)c3ccccc3)CC21 (stereo not drawn)	x	x	-6.8	x	x	9.9	x	x	x
SMILES	NR5A2 inv ag	SRC3 inh	NCOA2 inhibitor	Gli-Sufu block	NCOA1 inh	NR2F2 inh	Gli antag conf	SufuKO cytotox	Wnt3a cs
Nc1ncncc1-c1ccccc1Cl	-0.6	11.3	1.9	3.0	8.9	11.2	x	x	x
C=CCOC(=O)c1[nH]c2c(c1C)C(=O)CC(c1cc(OC)c(OC)c(OC)c1)C2 (stereo not drawn)	38.7	26.4	x	50.8	18.5	x	61.3*	15.6	24.7
COC(=O)C1=C(C)N(C)C(=NCc2ccc3c(c2)OCO3)NC1c1cccc(F)c1 (stereo not drawn)	x	x	1.0	x	x	-19.7	x	x	x
Cc1cc(C)c(C(N)=O)c(SCC(=O)c2cc(C)n(-c3cc(C)on3)c2C)n1	12.9	27.6	25.3	51.4	5.2	8.7	59.5*	33.5*	12.9
Cn1c(=O)cc(OCCCC(=O)NCc2ccccn2)c2ccccc21	25.1	3.3	-35.1	2.3	15.2	-36.4	x	x	x
N#Cc1ccc(OCC(=O)Nc2ccccc2NS(=O)(=O)c2cccs2)cc1	-14.4	22.5	-23.7	52.7	-12.9	-0.5	16.5	5.9	-43.8
Cc1cccc(C(=O)Nc2ccc(N3CCN(c4ccc(C(F)(F)F)cn4)CC3)nc2)c1	8.0	12.9	9.9	10.7	-16.7	8.9	x	x	x
CCCN(CC1CC1)C(=O)c1oc(=O)c2ccccc2c1-c1ccc(C)cc1	x	x	21.0	x	x	26.1	x	x	x
CN(C)CCCn1c(=S)[nH]c2ccccc2c1=O	13.9	-2.4	-19.6	4.2	5.6	2.4	x	x	x
Cc1ccc(C(=O)C2CCN(CC(=O)NCc3cccs3)CC2)cc1	x	x	-28.4	x	x	21.0	x	x	x
COc1ccc(S(=O)(=O)Nc2ccccc2Cl)cc1NC(C)=O	1.0	8.3	-9.9	51.5	11.1	-7.9	11.8	-1.7	-0.3
O=C(Nc1ccc2c(c1)OCO2)c1cc(C2CCCCN2C(=O)CCc2ccccc2)on1 (stereo not drawn)	3.1	4.2	13.0	x	-15.3	-9.2	x	x	x
